Results published in PubChem BioAssay (NCI).
This is part of a sample that, as a whole, favours compounds with a hit. Of some 79,000 tested, about 15% had one in any assay. Values without a mark were called inactive. Calls of active or inactive are those of the source. Cut-off read from the data, not from the text of the source: active = growth inhibition above about 70%; inactive = the rest.

Assays:
[1] = NCI Yeast Anticancer Drug Screen. Data for the rad50 strain (AID 155);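 note: 0% = growth of vehicle-only cultures of the same strain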; conditions: S. cerevisiae rad50 strain growth inhibition; at 50.0 µM; hits give high values
In short: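 DNA repair mutant yeast, compound exposure, growth read-out; inhibition is taken relative to vehicle.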

[2] = NCI Yeast Anticancer Drug Screen. Data for the mec2-1 strain (AID 157); conditions: S. cerevisiae mec2-1 strain, at 50.0 µM, hits give high values
In short: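 Vehicle-treated cultures served as reference for growth inhibition of compound-exposed mec2-1 yeast.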

[3] = NCI Yeast Anticancer Drug Screen. Data for the sgs1 mgt1 strain (AID 161);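 note: 0% = growth of cultures given vehicle only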; conditions: S. cerevisiae sgs1 mgt1 strain, at 50.0 µM, hits give high values
In short: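 Genetically altered yeast, compound exposure, growth inhibition relative to vehicle.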

[4] = NCI Yeast Anticancer Drug Screen. Data for the cln2 rad14 strain (AID 165);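 note: 0% = growth equal to vehicle treated cultures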; conditions: S. cerevisiae cln2 rad14 strain, at 50.0 µM, hits give high values
In short: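 Each compound was tested on cln2 rad14 yeast. Inhibition of growth was calculated against vehicle-exposed controls.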

[5] = NCI Yeast Anticancer Drug Screen. Data for the bub3 strain (AID 167); conditions: S. cerevisiae bub3 mutant strain, at 50.0 µM, hits give high values
In short: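 In this screen, a yeast mutant lacking normal mitotic checkpoint function is challenged with compound. Relative growth versus vehicle gives the inhibition value.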

[6] = NCI Yeast Anticancer Drug Screen. Data for the mlh1 rad18 strain (AID 175); conditions: S. cerevisiae mlh1 rad18 strain growth inhibition; at 50.0 µM; hits give high values
In short: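 Vehicle-treated cultures served as the reference for growth inhibition in a yeast strain carrying DNA damage repair alterations exposed to each compound.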

Structure (SMILES) | growth inhibition [1] | growth inhibition [2] | growth inhibition [3] | growth inhibition [4] | growth inhibition [5] | growth inhibition [6]
CCC(COC(=O)C(c1ccccc1)c1ccccc1)NC1CCCCC1 (stereo unspecified) | 27.4% | 14.3% | 44.8% | 14.8% | 6.45% | 27.6%
C/C=C(\C)C(=O)OCC1=CCC2CCC(O)N12 (stereo unspecified) | 5.75% | 0.05% | 0.1% | 6.05% | 10.1% | 8.55%
CN(C)CCN1CC2C3CCCCC3=C3CCCCC3C2C1 (stereo unspecified) | -0.45% | 10.1% | 31.9% | -24.4% | 23.8% | 37.9%
NCC1OC(n2cnc3c(N)ncnc32)CC1O (stereo unspecified) | -16.1% | -2.75% | -17.8% | 0.65% | -28.6% | -7.85%
CCC(CC)NCCCNc1cc(OC)cc2cccnc12 | 20.8% | 33.6% | 53.8% | 4.65% | 30.9% | 48.6%
CCCCCCCCCCCCCCCC(=O)Nc1ccc(C(=O)C[n+]2ccc3c(NC(=O)CCC(=O)OC)cccc3c2)cc1 | 3.4% | -12.2% | 3% | -0.95% | 8.55% | -10.6%
O=C(O)CCCc1ccc(O)cc1 | 7.1% | 11.7% | 8.4% | 10.7% | -1.15% | 20.3%
CN(C)CC(O)C(=O)O (stereo unspecified) | -12.7% | 20.4% | -5.6% | 7.45% | 3.7% | -13.8%
OCCCN1CCN(CCO)CC1 | -42% | -14.8% | -12.7% | -48.9% | 4.25% | -2.25%
Cc1nc2nc(NCCCN(C)C)nc(NCCCN(C)C)c2nc1C | 18.8% | 1.25% | 22.1% | 23.6% | 21.4% | 15.3%
O=c1cc(O)cc2n1CCC2 | 5.15% | 4.6% | -11.4% | 16.4% | -14.8% | 0.35%
COc1ccc(Nc2nc(NNC(=O)Cc3ccccc3)nc(NNC(=O)c3ccncc3)n2)cc1 | 8.5% | 20.1% | 30.1% | 19.2% | 27.2% | 30.4%
CC(C)CCCC(C)C1CCC2(C)C3=C(CCC12C)C1(C)CCC(O)C(C)(C)C1CC3=O (stereo unspecified) | -0.35% | -0.5% | -18.6% | 1.85% | 2.1% | -5.45%
COc1ccc(Cl)cc1/C=C\C=N\OCC(=O)O | 5.2% | 1.85% | 1.05% | -43.6% | -5.85% | 7.25%
CCS(=O)(=O)Nc1ccc(NS(=O)(=O)CC)cc1 | 39.7% | 11.3% | 29.1% | 16.5% | 17.9% | 25.4%
O=C(CP(c1ccccc1)c1ccccc1)c1cccc(C(=O)CP(c2ccccc2)c2ccccc2)c1 | -4.3% | -22.1% | -5.05% | -8.6% | -14.3% | -19.4%
NC(=O)c1[nH]nc(C2OC(CO)C(O)C2O)c1O (stereo unspecified) | 8% | -27.2% | 7.35% | -0.05% | -22.9% | 8.75%
CSc1nc(NC2OC(CO)C(O)C(O)C2O)cc(=O)[nH]1 (stereo unspecified) | 3.5% | 4.2% | 2.85% | -9.8% | 7.5% | -2.9%
Cn1c2c(c3ccccc31)CCN(CCCCN1CCc3c(n(C)c4ccccc34)C1=O)C2 | -0.05% | -24.4% | -19.3% | 5.25% | -5% | -12.8%
Cc1c([N+](=O)[O-])cc(C(C)C)c(O)c1[N+](=O)[O-] | 14.8% | 25.3% | 27.9% | -6% | -9.5% | 66.2%
Cc1cc(O)c2c(c1)C[C@@H](O)C1=C2C(=O)c2c(O)ccc(OC3CC(O)C(OC4CC(OC5CCC(OC6CC(O)C(OC7CC(OC8CCC(O)C(C)O8)C(O)C(C)O7)C(C)O6)C(C)O5)C(O)C(C)O4)C(C)O3)c2C1=O (stereo partly specified) | 88.5% (active) | 90.6% (active) | 90.1% (active) | 84.8% (active) | 86.6% (active) | 88.5% (active)

Structure (SMILES) | growth inhibition [1] | growth inhibition [2] | growth inhibition [3] | growth inhibition [4] | growth inhibition [5] | growth inhibition [6]
CN(C)CCC(=O)c1ccc(C(=O)CCN(C)C)cc1 | -0.4% | 25.6% | -17.1% | -14.8% | -16.2% | -21.2%
NC(CS(N)(=O)=O)C(=O)O (stereo unspecified) | -6.3% | -3.75% | -1.05% | -51.5% | -3.2% | 2.8%
O=C1c2ccccc2C2(O)NC(=S)N(c3ccccc3)C12O (stereo unspecified) | -14.2% | -20.8% | 4.95% | 15.4% | 6.2% | -2.1%
Cc1ccc2c(=O)cc(-c3ccccc3)[nH]c2n1 | -48% | -57% | -42.1% | 11.8% | -59.1% | -41.1%
COc1cccc2c1CC/C(=C\c1ccccn1)C2=O | 98.5% (active) | 99.1% (active) | 98.9% (active) | 97.8% (active) | 98.8% (active) | 99.2% (active)
Cc1c(C(=O)CC(=O)C(=O)Nc2cccc(C(F)(F)F)c2)[n+](=O)c2ccccc2n1[O-] | 45.8% | 43.1% | 28.6% | 14.2% | 38.4% | 31.6%
Nc1ccc(CP(=O)(O)O)cc1 | -8.4% | 14.8% | -3.65% | -8.1% | 16.1% | 24.9%
CCNC(=O)NCC | -16.4% | -19.4% | -32.7% | -29.2% | -2% | -3.4%
Cc1ccc(C2SC(N)=Nc3c2c(C)nn3C(=O)c2ccncc2)cc1 (stereo unspecified) | -27.6% | -33.2% | -20% | -21.7% | -28% | -23.6%
CC1CSC(=S)N1C(=O)N1C(=S)SCC1C (stereo unspecified) | -42.4% | -56.8% | -52.9% | -10.8% | -43.9% | -35.5%
COc1cccc(C[n+]2cc([O-])on2)c1 | -16.1% | 26.1% | -3.3% | -27.5% | 21.1% | 18.4%
CSc1nc2ccc(N=Cc3ccccc3O)cc2s1 | -25.5% | -8.25% | -5.7% | -12.6% | 17.7% | -13.4%
C=C(COC(=O)C(C)C)[C@H]1Oc2ccc(C(C)=O)cc2[C@@H]1OC(=O)C(C)C | -11.5% | -3.9% | -15.9% | -9.55% | 0.45% | -23.1%
Cc1ccccc1N1C(=O)C2CC=CCC2C1=O (stereo unspecified) | -13.3% | 0.25% | 12.2% | -34.8% | -14.4% | -21.6%
CC(O)C(O)C(O)C(O)C#N (stereo unspecified) | 20.6% | 18% | 12.2% | 11% | 0.15% | 10.1%
CN(C)c1ccc(/C=N/NC(=O)c2ccccc2NC(=O)c2ccccc2)cc1 | -1.65% | -20.3% | -11.6% | -19.8% | 14.9% | 3.4%
CC1(CCl)Nc2ccccc2C(=O)N1c1ccccc1 (stereo unspecified) | 6.65% | -6.2% | 16.4% | 4.2% | 28.4% | 8.5%
Clc1cccc(NCNC2Nc3ccccc3N2)c1 | 39% | 20% | 6.6% | -14.3% | 18.1% | 27.9%
O=[N+]([O-])c1cc(NC(=S)SCc2ccc3c(c2)OCO3)ccc1Cl | 82.7% (active) | 72.2% (active) | 76.7% (active) | 42.8% | 56.4% | 78% (active)
OC(c1ccccc1)c1c(-c2ccccc2)[nH]c(-c2ccccc2)c1C(O)c1ccccc1 (stereo unspecified) | 1% | 14.8% | -6.5% | 22.2% | -23.3% | -6.9%
